# Results filed as inconclusive are left out. More than one record can exist for a structure, and the calls need not agree. Active and inactive are the calls of the source. Rule for the calls, unless noted: active = hit-call score of the fitted dose curve at least 0.9, where 1 is the maximum; inactive = score below 0.9.
# How the values were obtained:
# [1] = target: human RAR-related Orphan Receptor beta (RORb), RORB (gene 6096) (UniProt Q92753); assay: ATG_RORb_TRANS: Attagene TRANS-FACTORIAL HepG2 Assay for human RAR-related Orphan Receptor beta (RORb) (AID 2283010; active = hit-call score of the fitted dose curve at least 0.9, where 1 is the maximum)
# human RAR-related Orphan Receptor beta (RORb), RORB (gene 6096), sequence (Q92753 whole entry, looked up, the tested form may be a part): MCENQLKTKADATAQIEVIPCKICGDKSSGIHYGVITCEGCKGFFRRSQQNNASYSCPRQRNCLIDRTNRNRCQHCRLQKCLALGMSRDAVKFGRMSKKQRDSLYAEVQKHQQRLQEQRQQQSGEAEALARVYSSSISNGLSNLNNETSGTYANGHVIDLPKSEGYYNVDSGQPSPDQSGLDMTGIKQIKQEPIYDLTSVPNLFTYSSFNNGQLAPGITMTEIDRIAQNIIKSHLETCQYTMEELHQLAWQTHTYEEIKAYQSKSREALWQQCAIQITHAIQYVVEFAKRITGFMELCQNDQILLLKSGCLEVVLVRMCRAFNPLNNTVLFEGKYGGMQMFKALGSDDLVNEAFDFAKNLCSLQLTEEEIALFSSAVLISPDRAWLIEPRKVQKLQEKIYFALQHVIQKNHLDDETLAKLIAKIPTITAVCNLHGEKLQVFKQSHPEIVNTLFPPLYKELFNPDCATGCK
# Procedure, shortened: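 Read-out is reporter mRNA induction, quantified by RT-PCR with fluorescent capillary electrophoresis, 24 h post-dose in transiently transfected HepG2 expressing exogenous NR-Gal4 chimera. Activity fitted upward versus DMSO.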
# [2] = target: human RAR-related Orphan Receptor gamma (RORg), RORC (gene 6097) (UniProt P51449); assay: ATG_RORg_TRANS: Attagene TRANS-FACTORIAL HepG2 Assay for human RAR-related Orphan Receptor gamma (RORg) (AID 2283011; active = hit-call score of the fitted dose curve at least 0.9, where 1 is the maximum)
# human RAR-related Orphan Receptor gamma (RORg), RORC (gene 6097), sequence (P51449 whole entry, looked up, the tested form may be a part): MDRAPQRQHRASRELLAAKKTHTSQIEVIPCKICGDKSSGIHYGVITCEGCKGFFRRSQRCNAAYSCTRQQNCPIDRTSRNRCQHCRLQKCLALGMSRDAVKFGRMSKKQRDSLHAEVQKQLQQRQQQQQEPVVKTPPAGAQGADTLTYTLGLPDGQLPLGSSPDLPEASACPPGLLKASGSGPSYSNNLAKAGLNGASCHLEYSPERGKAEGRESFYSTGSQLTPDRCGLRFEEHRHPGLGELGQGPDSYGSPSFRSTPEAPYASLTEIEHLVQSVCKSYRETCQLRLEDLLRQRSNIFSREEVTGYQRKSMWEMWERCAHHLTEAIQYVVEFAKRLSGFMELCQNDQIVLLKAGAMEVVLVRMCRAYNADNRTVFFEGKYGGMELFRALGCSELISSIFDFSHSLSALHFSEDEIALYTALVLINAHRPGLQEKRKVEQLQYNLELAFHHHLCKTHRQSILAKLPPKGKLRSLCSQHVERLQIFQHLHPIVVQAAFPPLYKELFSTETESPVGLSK
# Procedure, shortened: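 HepG2 cells transiently transfected with GAL4-UAS reporter units and chimeric RORg-Gal4 construct; after 24 h chemical exposure, reporter mRNA measured by RT-PCR with fluorescent capillary electrophoresis, gain of signal fitted against DMSO.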
# [3] = target: human Retinoid X Receptor beta (RXRb), RXRB (gene 6257) (UniProt P28702); assay: ATG_RXRb_TRANS: Attagene TRANS-FACTORIAL HepG2 Assay for human Retinoid X Receptor beta (RXRb) (AID 2283013; active = hit-call score of the fitted dose curve at least 0.9, where 1 is the maximum)
# human Retinoid X Receptor beta (RXRb), RXRB (gene 6257), sequence (P28702 whole entry, looked up, the tested form may be a part): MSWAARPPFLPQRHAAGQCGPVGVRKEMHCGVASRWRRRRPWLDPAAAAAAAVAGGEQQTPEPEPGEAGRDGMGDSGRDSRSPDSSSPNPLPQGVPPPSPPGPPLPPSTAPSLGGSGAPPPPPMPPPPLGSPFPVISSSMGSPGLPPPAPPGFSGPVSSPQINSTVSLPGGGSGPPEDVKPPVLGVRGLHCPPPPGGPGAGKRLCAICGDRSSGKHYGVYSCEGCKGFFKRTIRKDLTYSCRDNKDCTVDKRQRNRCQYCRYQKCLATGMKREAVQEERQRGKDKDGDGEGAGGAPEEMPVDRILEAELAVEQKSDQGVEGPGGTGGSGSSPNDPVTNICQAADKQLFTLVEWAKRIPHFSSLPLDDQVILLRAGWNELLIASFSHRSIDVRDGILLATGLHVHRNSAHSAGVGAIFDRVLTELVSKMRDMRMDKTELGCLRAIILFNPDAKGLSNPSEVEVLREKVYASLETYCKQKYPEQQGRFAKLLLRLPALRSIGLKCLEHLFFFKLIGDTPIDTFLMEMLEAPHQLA
# Procedure, shortened: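 Readout is reporter transcript induction after 24 h dosing. It is measured by RT-PCR of total RNA followed by fluorescent capillary electrophoresis. HepG2 liver cells carry transfected multiple reporter units driven by an exogenous RXRb-Gal4 fusion; activity is relative to DMSO.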
# [4] = read-out: E-selectin (Homo sapiens) (UniProt P16581); assay: BSK_3C_Eselectin: BioMAP Diversity Plus: 3C Assay for Eselectin Biomarker Activity (AID 2283015); conditions: primary human endothelial cells (HUVEC); actives raise or lower the signal;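 note: cell surface E-selectin protein quantified by ELISA 24 h after dosing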
# Procedure, shortened: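 Primary human umbilical vein endothelial cells (3C system), read 24 h after compound addition; E-selectin measured by ELISA. Bidirectional curve fitting against DMSO baseline; cytotoxicity by parallel SRB total-protein staining.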
# [5] = read-out: Interleukin-1 alpha (IL1a), IL1A (gene 3552); assay: BSK_BE3C_IL1a: BioMAP Diversity Plus: BE3C Assay for Interleukin-1 alpha (IL1a) Biomarker Activity (AID 2283016); conditions: primary human bronchial epithelial cells; actives raise or lower the signal
# Procedure, shortened: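 IL-1a measured by ELISA after 24 h treatment of human primary bronchial epithelial cells, with gain or loss of signal fitted versus DMSO. Parallel cultures stained with SRB gauge overt cytotoxicity.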
# [6] = read-out: Monocyte Chemoattractant Protein-1 (MCP1), CCL2 (gene 6347); assay: BSK_3C_MCP1: BioMAP Diversity Plus: 3C Assay for Monocyte Chemoattractant Protein-1 (MCP1) Biomarker Activity (AID 2283017); conditions: primary human endothelial cells (HUVEC); actives raise or lower the signal
# Procedure, shortened: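 Human umbilical vein endothelial cells (3C system) exposed to chemicals for 24 h; MCP-1 quantified by ELISA against the DMSO baseline with bidirectional fitting, and parallel SRB staining used to assess cytotoxicity.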
# [7] = read-out: Monocyte Chemoattractant Protein-1 (MCP1), CCL2 (gene 6347); assay: BSK_4H_MCP1: BioMAP Diversity Plus: 4H Assay for Monocyte Chemoattractant Protein-1 (MCP1) Biomarker Activity (AID 2283018); conditions: primary human endothelial cells (HUVEC); actives raise or lower the signal
# Procedure, shortened: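 ELISA of MCP-1 (CCL2) 24 h after chemical dosing of HUVEC in the BioMAP 4H system. Gain or loss versus DMSO fitted; parallel SRB staining (560 nm) tracked overt cytotoxicity.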
# [8] = read-out: Human Leukocyte Antigen - DR isotype (HLADR), HLA-DRA (gene 3122); assay: BSK_3C_HLADR: BioMAP Diversity Plus: 3C Assay for Human Leukocyte Antigen - DR isotype (HLADR) Biomarker Activity (AID 2283019); conditions: primary human endothelial cells (HUVEC); actives raise or lower the signal;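 note: ELISA of cell-surface HLA-DR on HUVEC 24 h after dosing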
# Procedure, shortened: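 HUVEC monoculture, HLA-DR measured by ELISA 24 h after chemical dosing. Fitted bidirectionally against DMSO baseline; parallel SRB staining assessed cytotoxicity, with 3C proliferation read by SRB at 48 h.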
# [9] = read-out: Interleukin-8 (IL8), CXCL8 (gene 3576); assay: BSK_3C_IL8: BioMAP Diversity Plus: 3C Assay for Interleukin-8 (IL8) Biomarker Activity (AID 2283020); conditions: primary human endothelial cells (HUVEC); actives raise or lower the signal
# Procedure, shortened: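 IL-8 was measured by ELISA in HUVEC cultures 24 h after chemical dosing, with gain or loss of signal fitted relative to DMSO. Parallel SRB total-protein staining tracked overt cytotoxicity.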
# [10] = read-out: Monokine induced gamma interferon (MIG), CXCL9 (gene 4283); assay: BSK_3C_MIG: BioMAP Diversity Plus: 3C Assay for Monokine induced gamma interferon (MIG) Biomarker Activity (AID 2283021); conditions: primary human endothelial cells (HUVEC); actives raise or lower the signal
# Procedure, shortened: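 ELISA measurement of MIG in human umbilical vein endothelial cells 24 h after treatment. Cytotoxicity tracked by SRB staining in parallel cultures; gain or loss of signal fitted relative to DMSO.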
# [11] = target: human Vitamin D Receptor (VDR), VDR (gene 7421) (UniProt P11473); assay: ATG_VDR_TRANS: Attagene TRANS-FACTORIAL HepG2 Assay for human Vitamin D Receptor (VDR) (AID 2283022; active = hit-call score of the fitted dose curve at least 0.9, where 1 is the maximum)
# human Vitamin D Receptor (VDR), VDR (gene 7421), sequence (P11473 whole entry, looked up, the tested form may be a part): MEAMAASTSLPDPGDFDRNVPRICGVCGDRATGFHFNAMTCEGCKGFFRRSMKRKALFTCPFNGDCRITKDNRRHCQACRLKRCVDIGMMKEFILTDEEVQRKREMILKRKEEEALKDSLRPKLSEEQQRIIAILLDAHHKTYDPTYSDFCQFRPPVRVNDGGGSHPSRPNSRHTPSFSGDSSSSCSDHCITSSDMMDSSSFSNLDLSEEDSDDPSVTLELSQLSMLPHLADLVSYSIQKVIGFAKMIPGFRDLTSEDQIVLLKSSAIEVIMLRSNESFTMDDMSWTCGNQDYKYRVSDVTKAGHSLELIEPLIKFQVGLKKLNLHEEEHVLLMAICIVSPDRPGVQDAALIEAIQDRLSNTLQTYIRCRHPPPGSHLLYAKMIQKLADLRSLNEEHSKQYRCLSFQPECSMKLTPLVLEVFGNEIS
# Procedure, shortened: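 HepG2 cells were transiently transfected with GAL4-UAS reporter units and a chimeric VDR-Gal4 construct, then dosed for 24 hours. Reporter mRNA was quantified by RT-PCR, fluorescent labeling, HpaI digestion and capillary electrophoresis; gain of signal analysed vs DMSO.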
# [12] = BSK_3C_SRB: Viability Assessment in the BioMAP Diversity Plus: 3C Assay (AID 2283023); conditions: primary human endothelial cells (HUVEC);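 note: fitted both ways against DMSO so a hit may be signal rise or drop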
# Procedure, shortened: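 Human umbilical vein endothelial cells in the 3C system, treated 24 h. Total protein measured by 0.1% sulforhodamine B staining after 10% TCA fixation, read at 560 nm; bidirectional fit versus DMSO.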
# [13] = read-out: Matrix Metallopeptidase 1 (MMP1), MMP1 (gene 4312); assay: BSK_BE3C_MMP1: BioMAP Diversity Plus: BE3C Assay for Matrix Metallopeptidase 1 (MMP1) Biomarker Activity (AID 2283024); conditions: primary human bronchial epithelial cells; actives raise or lower the signal
# Procedure, shortened: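 ELISA measurement of MMP-1 after 24 h compound exposure of primary human bronchial epithelial cells. Changes in either direction fitted relative to DMSO; parallel SRB staining checked overt cytotoxicity.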
# [14] = BSK_3C_Vis: BioMAP Diversity Plus: 3C Assay for Morphology Visualization (AID 2283025); conditions: primary human endothelial cells (HUVEC);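 note: fitted both ways so gain or loss versus DMSO counts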
# Procedure, shortened: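 Light-microscopy visualization of HUVEC cultures at 24 h post-treatment, with DMSO as baseline for bidirectional fitting.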
# [15] = read-out: Pselectin, SELP (gene 6403); assay: BSK_4H_Pselectin: BioMAP Diversity Plus: 4H Assay for Pselectin Biomarker Activity (AID 2283026); conditions: primary human endothelial cells (HUVEC); actives raise or lower the signal
# Procedure, shortened: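 ELISA of surface P-selectin on HUVEC, 24 h after dosing, with parallel SRB staining (0.1% after 10% TCA fixation, 560 nm) for overt cytotoxicity. Activity fitted in both directions relative to DMSO.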
# [16] = BSK_4H_SRB: Viability Assessment in the BioMAP Diversity Plus: 4H Assay (AID 2283027); conditions: primary human endothelial cells (HUVEC);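 note: cells exposed to compound for 24 h before staining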
# Procedure, shortened: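 Cytotoxicity read-out in primary human endothelial cells: after 24 h compound exposure, cells were TCA-fixed (10%), stained with 0.1% SRB and absorbance taken at 560 nm. Values fitted in both directions relative to DMSO.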
# [17] = BSK_BE3C_SRB: Viability Assessment in the BioMAP Diversity Plus: BE3C Assay (AID 2283028); conditions: primary human bronchial epithelial cells
# Procedure, shortened: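 Human bronchial epithelial primary cells in confluent culture, 24 h after chemical dosing; total protein by 0.1% SRB staining after 10% TCA fixation, read at 560 nm. Bidirectional fitting versus DMSO baseline.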
# [18] = target: Retinoic acid receptor RXR-alpha (Homo sapiens) (UniProt P19793); assay: ATG_RXRa_TRANS: Attagene TRANS-FACTORIAL HepG2 Assay for human Retinoid X Receptor alpha (RXRa) (AID 2283012; active = hit-call score of the fitted dose curve at least 0.9, where 1 is the maximum)
# Retinoic acid receptor RXR-alpha (Homo sapiens), sequence (P19793 whole entry, looked up, the tested form may be a part): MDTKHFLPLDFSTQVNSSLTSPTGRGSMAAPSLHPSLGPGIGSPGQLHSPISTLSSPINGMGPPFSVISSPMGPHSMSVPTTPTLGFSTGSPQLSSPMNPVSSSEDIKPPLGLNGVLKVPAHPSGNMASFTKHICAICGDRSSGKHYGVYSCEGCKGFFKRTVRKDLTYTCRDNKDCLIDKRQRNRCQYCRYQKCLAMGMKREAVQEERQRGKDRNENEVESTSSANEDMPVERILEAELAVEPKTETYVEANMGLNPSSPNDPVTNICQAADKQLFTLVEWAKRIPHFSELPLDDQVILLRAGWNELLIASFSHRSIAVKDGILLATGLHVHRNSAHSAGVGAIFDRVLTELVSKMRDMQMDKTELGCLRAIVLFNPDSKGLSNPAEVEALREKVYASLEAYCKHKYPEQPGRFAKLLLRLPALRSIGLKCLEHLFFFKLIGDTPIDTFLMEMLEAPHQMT
# Procedure, shortened: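 TRANS format reporting activity of exogenous RXRa-Gal4 chimera in transiently transfected HepG2, 24 h exposure. Reporter transcripts quantified by RT-PCR with capillary electrophoresis, with gain of signal scored relative to DMSO.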
# [19] = target: human Thyroid Receptor alpha (THRa1), THRA (gene 7067) (UniProt P10827); assay: ATG_THRa1_TRANS: Attagene TRANS-FACTORIAL HepG2 Assay for human Thyroid Receptor alpha (THRa1) (AID 2283014; active = hit-call score of the fitted dose curve at least 0.9, where 1 is the maximum)
# human Thyroid Receptor alpha (THRa1), THRA (gene 7067), sequence (P10827 whole entry, looked up, the tested form may be a part): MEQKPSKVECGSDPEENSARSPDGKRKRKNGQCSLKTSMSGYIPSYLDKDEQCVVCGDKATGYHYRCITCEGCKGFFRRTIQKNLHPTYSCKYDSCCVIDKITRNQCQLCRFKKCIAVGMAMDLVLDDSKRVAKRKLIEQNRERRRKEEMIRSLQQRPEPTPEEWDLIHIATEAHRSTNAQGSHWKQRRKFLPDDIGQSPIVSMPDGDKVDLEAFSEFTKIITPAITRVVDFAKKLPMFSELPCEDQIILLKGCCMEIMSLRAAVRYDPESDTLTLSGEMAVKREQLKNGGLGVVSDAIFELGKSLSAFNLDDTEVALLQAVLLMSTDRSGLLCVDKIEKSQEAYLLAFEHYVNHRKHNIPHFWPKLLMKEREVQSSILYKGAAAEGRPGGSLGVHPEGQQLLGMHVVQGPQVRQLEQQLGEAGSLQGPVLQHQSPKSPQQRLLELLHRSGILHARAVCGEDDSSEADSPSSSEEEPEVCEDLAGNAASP
# Procedure, shortened: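 HepG2 cells transiently transfected with chimeric NR-Gal4 and GAL4-UAS reporter units, dosed 24 h. Reporter mRNA quantified by RT-PCR, fluorescent labeling, HpaI digestion and capillary electrophoresis; gain-of-signal fit versus DMSO.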
# [20] = read-out: Thrombomodulin, THBD (gene 7056); assay: BSK_3C_Thrombomodulin: BioMAP Diversity Plus: 3C Assay for Thrombomodulin Biomarker Activity (AID 2283029); conditions: primary human endothelial cells (HUVEC); actives raise or lower the signal
# Procedure, shortened: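 ELISA measurement of thrombomodulin on HUVEC surface 24 h after chemical dosing; activity fitted in both directions relative to DMSO vehicle.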
# E-selectin (Homo sapiens), sequence (P16581 whole entry, looked up): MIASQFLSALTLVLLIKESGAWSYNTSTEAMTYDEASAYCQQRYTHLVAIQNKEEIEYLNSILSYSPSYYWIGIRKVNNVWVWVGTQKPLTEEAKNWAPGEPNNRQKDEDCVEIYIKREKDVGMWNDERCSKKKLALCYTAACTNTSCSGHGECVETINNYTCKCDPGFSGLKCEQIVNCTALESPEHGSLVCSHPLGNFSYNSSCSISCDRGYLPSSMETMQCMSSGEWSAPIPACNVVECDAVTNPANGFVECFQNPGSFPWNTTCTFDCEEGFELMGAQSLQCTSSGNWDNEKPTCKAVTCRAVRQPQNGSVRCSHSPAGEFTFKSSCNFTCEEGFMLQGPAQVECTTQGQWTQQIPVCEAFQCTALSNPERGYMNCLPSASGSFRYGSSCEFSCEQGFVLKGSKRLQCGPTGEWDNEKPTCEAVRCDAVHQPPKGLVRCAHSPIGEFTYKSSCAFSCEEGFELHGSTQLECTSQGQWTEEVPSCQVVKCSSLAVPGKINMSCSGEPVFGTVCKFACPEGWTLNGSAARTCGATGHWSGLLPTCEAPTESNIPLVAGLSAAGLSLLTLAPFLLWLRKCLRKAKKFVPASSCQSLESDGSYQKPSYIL
compound,measurement,setting,value
C=CC(=O)NCOCCCC,outcome,[1],inactive
same,outcome,[2],inactive
same,outcome,[3],inactive
same,outcome,[4],inactive
same,outcome,[5],inactive
same,outcome,[6],inactive
same,outcome,[7],inactive
same,outcome,[8],inactive
same,outcome,[9],inactive
same,outcome,[10],inactive
same,outcome,[11],inactive
same,outcome,[12],inactive
same,outcome,[13],inactive
same,outcome,[14],inactive
same,outcome,[15],inactive
same,outcome,[16],inactive
same,outcome,[17],inactive
CC(=O)c1ccccc1O,outcome,[1],inactive
same,outcome,[18],inactive
same,outcome,[3],inactive
CC1C(C)(C)C2=C(C(=O)CCC2)C1(C)C (stereo unspecified),outcome,[1],inactive
same,outcome,[18],inactive
same,AC50,[3],87.6 µM (active)
CC(C)[N+](C)(CCOC(=O)C1c2ccccc2Oc2ccccc21)C(C)C,outcome,[1],inactive
same,outcome,[2],inactive
same,outcome,[19],inactive
same,outcome,[4],inactive
same,outcome,[5],inactive
same,outcome,[6],inactive
same,outcome,[7],inactive
same,outcome,[8],inactive
same,outcome,[9],inactive
same,outcome,[10],inactive
same,outcome,[11],inactive
same,outcome,[12],inactive
same,outcome,[13],inactive
same,outcome,[14],inactive
same,outcome,[15],inactive
same,outcome,[16],inactive
same,outcome,[17],inactive
same,outcome,[20],inactive
c1ccc2c(c1)[nH]c1ccccc12,outcome,[1],inactive
same,outcome,[18],inactive
same,outcome,[3],inactive
same,outcome,[19],inactive
same,outcome,[4],inactive
same,outcome,[5],inactive
same,outcome,[6],inactive
same,outcome,[7],inactive
same,outcome,[8],inactive
same,outcome,[9],inactive
same,outcome,[10],inactive
same,outcome,[12],inactive
same,AC50,[13],0.126 µM (active)
same,outcome,[13],inactive
same,outcome,[14],inactive
same,outcome,[15],inactive
same,outcome,[16],inactive
same,outcome,[17],inactive
same,AC50,[20],6.87 µM (active)
same,outcome,[20],inactive
CC(=O)OC/C=C(/C)CCC=C(C)C,outcome,[1],inactive
same,outcome,[18],inactive
same,outcome,[3],inactive
CC1=CC=C(C(C)C)CC1,outcome,[1],inactive
same,outcome,[18],inactive
same,outcome,[3],inactive
same,outcome,[4],inactive
same,outcome,[5],inactive
same,outcome,[6],inactive
same,outcome,[7],inactive
same,outcome,[8],inactive
same,outcome,[9],inactive
same,outcome,[10],inactive
same,outcome,[12],inactive
same,outcome,[13],inactive
same,outcome,[14],inactive
same,outcome,[15],inactive
same,outcome,[16],inactive
same,outcome,[17],inactive
same,outcome,[20],inactive
CC(=O)CC(=O)Nc1ccccc1C,outcome,[1],inactive
same,outcome,[3],inactive
CCOc1ccc(NC(N)=O)cc1,outcome,[1],inactive
same,outcome,[3],inactive
same,outcome,[19],inactive
CCc1cccc(C)c1N,outcome,[2],inactive
same,outcome,[18],inactive
same,outcome,[3],inactive
Cc1c(O)cccc1O,outcome,[1],inactive
same,outcome,[4],inactive
same,outcome,[5],inactive
same,outcome,[6],inactive
same,outcome,[7],inactive
same,outcome,[8],inactive
same,outcome,[9],inactive
same,outcome,[10],inactive
same,outcome,[12],inactive
same,outcome,[13],inactive
same,outcome,[14],inactive
same,outcome,[15],inactive
same,outcome,[16],inactive
same,outcome,[17],inactive
c1ccc2cnccc2c1,outcome,[1],inactive
same,outcome,[18],inactive
same,outcome,[19],inactive
same,outcome,[11],inactive
CCC(C)c1ccccc1 (stereo unspecified),outcome,[1],inactive
same,outcome,[3],inactive
same,outcome,[19],inactive
same,outcome,[11],inactive
